Bioassay records (PubChem)
An excerpt weighted towards active compounds, which were near 12% of everything screened.
Pf growth 48h = Primary qHTS for delayed death inhibitors of the malarial parasite plastid, 48 hour incubation | AID 504832, 2011 | Potency, µM (top dose mostly 28.7 µM), for inactives: at the highest dose activity change, negative = inhibition, hits mostly inhibitors | P. falciparum luciferase growth in erythrocytes, 48 h | 5.9% of 310,000 active; note: % is set by controls: 0 for no effect and ±100 for the full control effect
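First compound was added to culture medium, then infected red cells at 0.1% parasitemia and 2% hematocrit (final). After incubation at 37 C under 5% CO2, luciferase detection reagent was dispensed and light output recorded.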
Pf growth 96h = Primary qHTS for delayed death inhibitors of the malarial parasite plastid, 96 hour incubation; Potency, µM (doses to about 28.7 µM), for the others: top-dose activity change, negative = inhibition, usual class: inhibitors; AID 504834, 2011; P. falciparum luciferase reporter growth, 96 h; 6.9% of 320,000 active; note: % is set by controls: 0 for no effect and ±100 for the full control effect
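Two-generation exposure (96 h) targets delayed-death phenotype. Reporter parasites carrying integrated firefly luciferase, in red cells at 2% hematocrit and 0.05% parasitemia final, kept at 37 C, 5% CO2; luminescence loss indicates inhibition.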
HCV inhibitor = qHTS Assay for Inhibitors of Hepatitis C Virus (HCV) | AID 651820, 2012 | 3.4% of 340,000 active | Potency, µM (series often up to 41.8 µM), without a hit: at the top dose activity change, negative = inhibition, most hits filed as inhibitors | Huh7.5.1 HCVcc-Cre infection, luciferase reporter, 44 h; note: % is set by controls: 0 for no effect and ±100 for the full control effect
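Infectious HCV cell culture screen: compound-treated cells (1,000/well, pre-plated 4 h) are infected with HCVcc-Cre at roughly 0.5 moi and grown 44 h. Infection is quantified by luciferase signal after 15 min substrate incubation at room temperature.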
NS1 inh = qHTS Assay for Inhibitors of Influenza NS1 Protein Function. 0.4% of 270,000 active. Potency, µM (top dose mostly 46.1 µM), without a hit: at the highest dose activity, positive = more growth. AID 2326, 2010; calls by dose curve; note: actives are rising curves; nearly all actives have a fitted effect of over 50% in size
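Read-out: OD600 growth recovery of NS1-expressing budding yeast. Cells grown overnight at 30C in -URA glucose medium, washed, resuspended and diluted 1:100 in 2% galactose assay medium, pH 6.0. Same strain lacking NS1 served as positive control.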
AMA1 RON2 block = qHTS for Inhibitors of AMA1-RON; Towards Development of Antimalarial Drug Lead: Primary Screen | Potency, µM (series often up to 58.2 µM), for the others: at the highest dose activity change, negative = inhibition, most hits filed as inhibitors | AlphaScreen AMA1-biotinylated RON2 peptide binding | 0.2% of 360,000 active | Plasmodium falciparum AMA1 (3D7) - RON2 peptide interaction;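 note: 0% = vehicle wells and -100% = peptide control; nearly all actives have a fitted effect of over 45% in size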
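AMA1 (3D7) with his tag at 25 nM final met compounds first, then biotinylated RON2 peptide at 25 nM; detection used donor plus acceptor beads, 10 µg/mL apiece, read by AlphaScreen after 30 min at room temperature.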
SARS PLP yeast = qHTS of Yeast-based Assay for SARS-CoV PLP; 0.19% of 330,000 active; S. cerevisiae expressing SARS-CoV PLpro, growth rescue; Potency, µM (series often up to 32.9 µM), for the others: at the top dose activity, positive = growth rescue, actives largely listed as activators; AID 485353, 2010; calls by dose curve; note: 0% is about no effect; nearly all actives have a fitted effect of over 55% in size
The depositor's hits bear a star; [ ] = dose if it differs, or a comment. Unless noted, calls come from the whole dose curve; as a rule, active = well fitted curve in the direction sought with a large enough effect; inconclusive = small, poorly fitted or top-dose-only effect, or another doubt; inactive = no such curve, though single readings can be large; an effect the other way counts as inactive or inconclusive. Potency is the fitted concentration of half-maximal effect.

Results for Cc1ccc(-n2cc(CN(C)Cc3nccn3C)c(-c3ccc(F)cc3)n2)cc1 ?
Pf growth 48h: 8.3µM*; Pf growth 96h: -18%; HCV inhibitor: -18%; NS1 inh: 1%; AMA1 RON2 block: 6%; SARS PLP yeast: 0%

Results for O=C(N/N=C/c1ccc(O)cc1)c1cccc(C(F)(F)F)c1 ?
Pf growth 48h: 20%; Pf growth 96h: 12%; HCV inhibitor: 5%; NS1 inh: -9%; AMA1 RON2 block: 58%; SARS PLP yeast: inconclusive

How did CCOC(=O)C(CCc1ccccc1)NC(C)C(=O)N1Cc2cc(OC)c(OC)cc2CC1C(=O)O (configuration not stated) do in these assays?
Pf growth 48h: inconclusive; Pf growth 96h: 12µM*

Results for CCCCNC(C(=O)Nc1ccc(Cl)c([N+](=O)[O-])c1)c1ccccc1 (configuration not stated) ?
Pf growth 48h: inconclusive; Pf growth 96h: 12µM*; HCV inhibitor: -13%; NS1 inh: -13%; AMA1 RON2 block: 8%; SARS PLP yeast: -22%

How did C[C@@H]1CC=C[C@H]2[C@H]1C(=O)N(Cc1ccccc1)[C@H]2c1ccc(F)c(/C=C/c2ccccc2)c1 do in these assays?
Pf growth 48h: inconclusive; Pf growth 96h: inconclusive; HCV inhibitor: -7%; NS1 inh: inconclusive; AMA1 RON2 block: 0%; SARS PLP yeast: 1%

What do the screens show for `CCOC(=O)c1c(NC(=O)C(C)OC(=O)C2=COCCO2)sc2c1CCCC2` (configuration not stated)?
Pf growth 48h: inconclusive; Pf growth 96h: inconclusive; HCV inhibitor: 13µM*; AMA1 RON2 block: 1%; SARS PLP yeast: -14%

What do the screens show for `O=[N+]([O-])c1ccc(N=Nc2c(O)[nH]c3ccc(F)cc23)cc1`?
Pf growth 48h: 75%; Pf growth 96h: 33%; HCV inhibitor: -21%; NS1 inh: 0%; AMA1 RON2 block: -22%; SARS PLP yeast: -3%

Results for CCOC(=O)c1c(NC(=O)Cn2nnc3ccccc32)sc2c1CCC(C)C2 (configuration not stated) ?
Pf growth 48h: inconclusive; HCV inhibitor: 1.6µM*; NS1 inh: inconclusive; AMA1 RON2 block: -6%; SARS PLP yeast: -13%

Results for CC(NC(=O)c1cc(Br)cs1)C1CCCO1 (configuration not stated) ?
Pf growth 48h: 71%; Pf growth 96h: 13µM*; HCV inhibitor: -12%; NS1 inh: -11%; AMA1 RON2 block: -7%; SARS PLP yeast: 7%

What do the screens show for `COCCN(C(=O)COC(=O)c1ccc(Cl)s1)c1c(N)n(Cc2ccccc2)c(=O)[nH]c1=O`?
Pf growth 48h: 0%; Pf growth 96h: 41%; HCV inhibitor: 19%; AMA1 RON2 block: -9%; SARS PLP yeast: -3%

What do the screens show for `CC(OC(=O)c1cc(=O)[nH]c2ccccc12)C(=O)NCc1ccccc1` (configuration not stated)?
Pf growth 48h: 17%; Pf growth 96h: 41%; HCV inhibitor: -1%; AMA1 RON2 block: -8%; SARS PLP yeast: -2%

Results for CCC(c1nnnn1CCc1ccccc1)N(Cc1ccco1)Cc1cc2c(C)ccc(C)c2[nH]c1=O (configuration not stated) ?
Pf growth 48h: inconclusive; Pf growth 96h: -3%; HCV inhibitor: 11µM*; NS1 inh: inconclusive; AMA1 RON2 block: -2%; SARS PLP yeast: 5%

What do the screens show for `Fc1ccc(-[n+]2nc(Nc3ccccc3)sc2-c2c(Cl)cccc2Cl)cc1`?
Pf growth 48h: inconclusive; Pf growth 96h: inconclusive; HCV inhibitor: 10µM*; NS1 inh: -1%; AMA1 RON2 block: inconclusive; SARS PLP yeast: -5%

How did Cc1[nH]c(=O)[nH]c(=O)c1CSCC(=O)OCC(=O)Nc1ccccn1 do in these assays?
Pf growth 48h: 25%; Pf growth 96h: 0%; HCV inhibitor: -2%; NS1 inh: -61%; AMA1 RON2 block: 9%; SARS PLP yeast: -2%

What do the screens show for `COc1cc(C=C(c2nc3ccccc3s2)c2nc3ccccc3s2)cc(OC)c1O`?
Pf growth 48h: inconclusive; Pf growth 96h: inconclusive; HCV inhibitor: 10µM*; NS1 inh: 9%; AMA1 RON2 block: inconclusive; SARS PLP yeast: -54%

What do the screens show for `Nc1nc(SCC(=O)NCC2CCCO2)[nH]c(=O)c1NC(=O)c1ccco1` (configuration not stated)?
Pf growth 48h: 16%; Pf growth 96h: 50%; HCV inhibitor: 19%; NS1 inh: 15%; AMA1 RON2 block: -4%; SARS PLP yeast: 1%

What do the screens show for `N#Cc1ccccc1COc1cccc2c1CCCC2O` (configuration not stated)?
Pf growth 48h: 30%; Pf growth 96h: 19%; HCV inhibitor: inconclusive; NS1 inh: -4%; AMA1 RON2 block: -4%; SARS PLP yeast: 0%

How did CCC(C(=O)O)n1nnc(-c2ccc(OCc3ccccc3)c(OC)c2)n1 (configuration not stated) do in these assays?
Pf growth 48h: 1%; Pf growth 96h: 4.7µM*; NS1 inh: 19%; SARS PLP yeast: 9%

What do the screens show for `Cc1ccc(S(=O)(=O)N2CCOCC2)cc1C(=O)OCC(=O)NC1CC1`?
Pf growth 48h: -29%; Pf growth 96h: -6%; HCV inhibitor: 0%; AMA1 RON2 block: 12%; SARS PLP yeast: -6%

What do the screens show for `COc1cccc(-c2nnc(SCC(=O)NCc3ccc4c(c3)OCO4)n2Cc2ccco2)c1`?
Pf growth 96h: 6.6µM*; HCV inhibitor: -6%; NS1 inh: -1%; AMA1 RON2 block: 11%; SARS PLP yeast: 6%

What do the screens show for `CCOc1ccc(C(=O)NCc2ccco2)cc1`?
Pf growth 96h: 13%; HCV inhibitor: 22%; NS1 inh: -17%; AMA1 RON2 block: 5%; SARS PLP yeast: 4%

How did COc1ccc(Cc2nc(-c3ccc(NC(=O)c4cccnc4)cc3)no2)cc1 do in these assays?
Pf growth 48h: 5.2µM*; Pf growth 96h: 44%; HCV inhibitor: -29%; NS1 inh: 4%; AMA1 RON2 block: -1%; SARS PLP yeast: 0%

What do the screens show for `COc1ccc(/C=N/NC(=O)c2ccoc2C)cc1CN1CCN(c2ccc(F)cc2)CC1`?
Pf growth 48h: 9.3µM*; Pf growth 96h: inconclusive; HCV inhibitor: inconclusive; NS1 inh: -5%; AMA1 RON2 block: -3%; SARS PLP yeast: 0%

How did Cc1ccc(NC2=CC(=O)C(=O)c3ccccc32)c(C)c1 do in these assays?
Pf growth 48h: 0.83µM*; Pf growth 96h: 0.59µM*; HCV inhibitor: inconclusive; AMA1 RON2 block: -4%; SARS PLP yeast: -7%

How did OC(c1cccc(Cl)c1)c1ncc(-c2cccc(C(F)(F)F)c2)[nH]1 (configuration not stated) do in these assays?
AMA1 RON2 block: -6%
